Experimental data as given in PubChem BioAssay (EPA / NIEHS).
Active and inactive are the calls of the source. The calls were made as follows: active = hit-call score of the fitted dose curve at least 0.9, where 1 is the maximum; inactive = score below 0.9.

Assays:
[1] = read-out: Urokinase-type plasminogen activator receptor (uPAR), PLAUR (gene 5329); test: BSK_4H_uPAR: BioMAP Diversity Plus: 4H Assay for Urokinase-type plasminogen activator receptor (uPAR) Biomarker Activity (AID 2283030); conditions: primary human endothelial cells (HUVEC); actives raise or lower the signal
Summary of the method: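 Cell-surface uPAR ELISA signal, measured 24 h after dosing human umbilical vein endothelial cells, was analyzed with bidirectional fitting relative to DMSO. Parallel SRB staining of total protein tracked overt cytotoxicity.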

[2] = read-out: Vascular endothelial growth factor receptor 2 (Homo sapiens) (UniProt P35968); test: BSK_4H_VEGFRII: BioMAP Diversity Plus: 4H Assay for Vascular endothelial growth factor receptor 2 (VEGFR2) Biomarker Activity (AID 2283031); conditions: primary human endothelial cells (HUVEC); actives raise or lower the signal;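 as to AC50: cell-surface VEGFR2 protein level quantified by ELISA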
Summary of the method: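 ELISA read-out of VEGFRII in primary human umbilical vein endothelium, taken 24 h after chemical treatment. Responses are expressed relative to DMSO, with bidirectional fitting.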

[3] = read-out: Human Leukocyte Antigen - DR isotype (HLADR), HLA-DRA (gene 3122); test: BSK_BE3C_HLADR: BioMAP Diversity Plus: BE3C Assay for Human Leukocyte Antigen - DR isotype (HLADR) Biomarker Activity (AID 2283032); conditions: primary human bronchial epithelial cells; actives raise or lower the signal
Summary of the method: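 Chemicals are dosed onto BE3C bronchial epithelial cultures of human origin and left 24 h. HLA-DR is then measured by ELISA, and the endpoint is fitted in both directions using DMSO as the activity baseline.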

[4] = read-out: Vascular cell adhesion molecule 1 (VCAM1), VCAM1 (gene 7412); test: BSK_4H_VCAM1: BioMAP Diversity Plus: 4H Assay for Vascular cell adhesion molecule 1 (VCAM1) Biomarker Activity (AID 2283033); conditions: primary human endothelial cells (HUVEC); actives raise or lower the signal
Summary of the method: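 Chemicals are added to primary human umbilical vein endothelial cells. After 24 h, VCAM-1 levels are measured by ELISA. Values come from bidirectional fitting referenced to DMSO.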

[5] = read-out: Interferon-gamma inducible Protein 10 (IP10), CXCL10 (gene 3627); test: BSK_BE3C_IP10: BioMAP Diversity Plus: BE3C Assay for Interferon-gamma inducible Protein 10 (IP10) Biomarker Activity (AID 2283034); conditions: primary human bronchial epithelial cells; actives raise or lower the signal
Summary of the method: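 IP-10 quantified by ELISA serves as the endpoint. Cells: primary human bronchial epithelium, read 24 h after compound addition. Activity is derived by bidirectional fitting with DMSO as negative control.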

[6] = read-out: Monokine induced gamma interferon (MIG), CXCL9 (gene 4283); test: BSK_BE3C_MIG: BioMAP Diversity Plus: BE3C Assay for Monokine induced gamma interferon (MIG) Biomarker Activity (AID 2283035); conditions: primary human bronchial epithelial cells; actives raise or lower the signal
Summary of the method: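 ELISA quantified MIG after 24 h exposure of primary bronchial epithelial cultures, analysed in both directions relative to DMSO. Cytotoxicity tracked in parallel cultures by sulforhodamine B staining.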

[7] = read-out: Transforming growth factor beta 1 (TGFb1), TGFB1 (gene 7040); test: BSK_BE3C_TGFb1: BioMAP Diversity Plus: BE3C Assay for Transforming growth factor beta 1 (TGFb1) Biomarker Activity (AID 2283036); conditions: primary human bronchial epithelial cells; actives raise or lower the signal
Summary of the method: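 Bronchial epithelial primary cells are treated with test chemical, then TGF-b1 is quantified by ELISA after 24 hours. Values derive from bidirectional fitting against DMSO, with cytotoxicity checked by SRB staining in parallel cultures.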

[8] = read-out: Plasminogen activator inhibitor-1 (PAI1), SERPINE1 (gene 5054); test: BSK_BE3C_PAI1: BioMAP Diversity Plus: BE3C Assay for Plasminogen activator inhibitor-1 (PAI1) Biomarker Activity (AID 2283037); conditions: primary human bronchial epithelial cells; actives raise or lower the signal
Summary of the method: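 Values derive from bidirectional fitting against DMSO baseline of PAI-1 levels, measured by ELISA in human bronchial epithelial cells 24 h after compound addition.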

[9] = read-out: Urokinase-type plasminogen activator receptor (uPAR), PLAUR (gene 5329); test: BSK_BE3C_uPAR: BioMAP Diversity Plus: BE3C Assay for Urokinase-type plasminogen activator receptor (uPAR) Biomarker Activity (AID 2283039); conditions: primary human bronchial epithelial cells; actives raise or lower the signal
Summary of the method: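 Steps: dose human primary bronchial epithelial cells, incubate 24 h, measure uPAR by ELISA, then fit gain- or loss-of-signal response bidirectionally relative to DMSO.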

[10] = read-out: Interleukin-6 (IL6), IL6 (gene 3569); test: BSK_CASM3C_IL6: BioMAP Diversity Plus: CASM3C Assay for Interleukin-6 (IL6) Biomarker Activity for (AID 2283040); conditions: primary human coronary artery smooth muscle cells; actives raise or lower the signal
[11] = read-out: Tissue plasminogen activator (tPA), PLAT (gene 5327); test: BSK_BE3C_tPA: BioMAP Diversity Plus: BE3C Assay for Tissue plasminogen activator (tPA) Biomarker Activity (AID 2283041); conditions: primary human bronchial epithelial cells; actives raise or lower the signal
Summary of the method: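 Gain- or loss-of-signal in tPA, measured by ELISA, derived by bidirectional fitting against DMSO. Cells: human primary bronchial epithelial; read at 24 h after chemical dosing.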

[12] = read-out: Interleukin-8 (IL8), CXCL8 (gene 3576); test: BSK_CASM3C_IL8: BioMAP Diversity Plus: CASM3C Assay for Interleukin-8 (IL8) Biomarker Activity (AID 2283042); conditions: primary human coronary artery smooth muscle cells; actives raise or lower the signal;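 also: IL-8 protein level quantified by ELISA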
[13] = read-out: Human Leukocyte Antigen - DR isotype (HLADR), HLA-DRA (gene 3122); test: BSK_CASM3C_HLADR: BioMAP Diversity Plus: CASM3C Assay for Human Leukocyte Antigen - DR isotype (HLADR) Biomarker Activity (AID 2283043); conditions: primary human coronary artery smooth muscle cells; actives raise or lower the signal;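 also: cell-surface HLA-DR protein level quantified by ELISA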
[14] = read-out: Macrophage colony-stimulating factor (MCSF), CSF1 (gene 1435); test: BSK_CASM3C_MCSF: BioMAP Diversity Plus: CASM3C Assay for Macrophage colony-stimulating factor (MCSF) Biomarker Activity (AID 2283044); conditions: primary human coronary artery smooth muscle cells; actives raise or lower the signal;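 also: M-CSF protein amount quantified by ELISA after 24 h exposure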
[15] = read-out: Low-density lipoprotein receptor (LDLR), LDLR (gene 3949); test: BSK_CASM3C_LDLR: BioMAP Diversity Plus: CASM3C Assay for Low-density lipoprotein receptor (LDLR) Biomarker Activity (AID 2283045); conditions: primary human coronary artery smooth muscle cells; actives raise or lower the signal;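 also: LDLR protein level on the cell surface quantified by ELISA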
[16] = read-out: Monocyte Chemoattractant Protein-1 (MCP1), CCL2 (gene 6347); test: BSK_CASM3C_MCP1: BioMAP Diversity Plus: CASM3C Assay for Monocyte Chemoattractant Protein-1 (MCP1) Biomarker Activity (AID 2283046); conditions: primary human coronary artery smooth muscle cells; actives raise or lower the signal;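 also: MCP-1 level quantified by ELISA 24 h after dosing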
[17] = BSK_CASM3C_Proliferation: Cell Proliferation Assessment in the BioMAP Diversity Plus: CASM3C Assay (AID 2283047); conditions: primary human coronary artery smooth muscle cells;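 also: sulforhodamine B total protein stain as relative cell number at 560 nm; sub-confluent cells exposed 48 h before staining; fitted both ways against DMSO so gain or loss of cell number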
[18] = read-out: Monokine induced gamma interferon (MIG), CXCL9 (gene 4283); test: BSK_CASM3C_MIG: BioMAP Diversity Plus: CASM3C Assay for Monokine induced gamma interferon (MIG) Biomarker Activity (AID 2283048); conditions: primary human coronary artery smooth muscle cells; actives raise or lower the signal;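 also: MIG protein level measured by ELISA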
[19] = read-out: serum amyloid A (SAA), SAA1 (gene 6288); test: BSK_CASM3C_SAA: BioMAP Diversity Plus: CASM3C Assay for serum amyloid A (SAA) Biomarker Activity (AID 2283049); conditions: primary human coronary artery smooth muscle cells; actives raise or lower the signal;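 also: SAA protein level quantified by ELISA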

Measured: AC50

COC(=O)N(OC)c1ccccc1COc1ccn(-c2ccc(Cl)cc2)n1
active: [1] 20 µM | [3] 3.97 µM | [5] 8.98 µM | [8] 5.65 µM | [12] 15.8 µM | [17] 6.45 µM
inactive: all other assays above

CCCC1COC(Cn2cncn2)(c2ccc(Cl)cc2Cl)O1 (configuration not stated)
inactive: all assays above

CCc1nn(C)c(C(=O)NCc2ccc(C(C)(C)C)cc2)c1Cl
active: [1] 33 µM | [3] 18.3 µM | [4] 6.81 µM | [5] 25.7 µM | [6] 29.4 µM | [8] 31.9 µM | [9] 27.3 µM | [11] 20 µM | [17] 14.4 µM
inactive: all other assays above

CON(C)C(=O)Nc1ccc(Cl)c(Cl)c1
inactive: all assays above

Oc1ccccc1-c1ccccc1
inactive: all assays above

CC(C)(C)c1ccc(CSc2cnn(C(C)(C)C)c(=O)c2Cl)cc1
active: [2] 12.3 µM | [3] 7.02 µM | [5] 23.5 µM | [7] 0.832 µM | [8] 14.2 µM | [15] 20 µM | [17] 6.17 µM
inactive: all other assays above

COc1nc(NC(C)C)nc(NC(C)C)n1
active: [9] 2.36 µM
inactive: all other assays above

C=CCC1=C(C)[C@@H](OC(=O)[C@@H]2[C@@H](C=C(C)C)C2(C)C)CC1=O
active: [2] 35.8 µM | [3] 20 µM | [5] 30.6 µM | [8] 29.5 µM | [15] 20 µM
inactive: all other assays above

CNC(=O)ON=CC(C)(C)SC
active: [19] 1.35 µM
inactive: all other assays above

COP(=S)(OC)Oc1nc(Cl)c(Cl)cc1Cl
active: [17] 32.1 µM
not listed: [4]
inactive: all other assays above

OC(c1ccc(Cl)cc1)(c1cncnc1)c1ccccc1Cl (configuration not stated)
active: [1] 18.3 µM | [3] 25.9 µM | [5] 30.3 µM | [17] 27.6 µM
inactive: all other assays above

O=C(Nc1ccccc1)Nc1ccnc(Cl)c1
active: [3] 34.7 µM | [9] 0.807 µM | [12] 13 µM | [17] 28.6 µM
inactive: all other assays above
